Measured values published in PubChem BioAssay AID1159580 (chemical genetic matrix, 2015).
Hit rate of the full screen: of about 5,500 compounds, about 2,000 (36%) were called active. Inconclusive results (about 18%) are left out. No stated cut-off is given here; in the data, active means normalized growth mostly below about 0.91 (no sharp cut-off); inconclusive means no clear call, values can overlap the other calls; inactive means mostly above about 0.92. This is one part of the list.

Experiment: chemical genetic growth profiling, strain panel (AID 1159580);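 further: tested at 20 µM; growth read once vehicle control cultures reached saturation at 30 °C; 1 = growth at the plate median or of vehicle wells; lower values mean less growth of the strain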
Details: S. cerevisiae deletion strains, growth OD

Measured: normalized growth

N[C@@H](CC(=O)N1CCn2c(nnc2C(F)(F)F)C1)Cc1cc(F)c(F)cc1F
inactive: locus YAL021C, strain ccr4, active compounds read low 0.992 | locus YAL026C, strain drs2, active compounds read low 0.97 | locus YAL030W, strain snc1, active compounds read low 0.985 | locus YBL061C, strain skt5, active compounds read low 0.985 | locus YBR009C, strain hhf1, active compounds read low 0.949 | locus YBR023C, strain chs3, active compounds read low 0.993 | locus YBR171W, strain sec66, active compounds read low 0.992 | locus YBR231C, strain swc5, active compounds read low 0.995 | locus YBR279W, strain paf1, active compounds read low 0.988 | locus YCL011C, strain gbp2, active compounds read low 0.982 | locus YCL016C, strain dcc1, active compounds read low 0.992 | locus YCL061C, strain MRC1, active compounds read low 0.987 | locus YCL069W, strain vba3, active compounds read low 0.984 | locus YCR088W, strain abp1, active compounds read low 0.984 | locus YDL005C, strain med2, active compounds read low 0.983 | locus YDL040C, strain nat1, active compounds read low 0.992 | locus YDR001C, strain nth1, active compounds read low 0.985 | locus YDR069C, strain doa4, active compounds read low 0.971 | locus YDR137W, strain rgp1, active compounds read low 1.01 | locus YDR159W, strain sac3, active compounds read low 0.952 | locus YDR195W, strain ref2 0.941 | locus YDR297W, strain sur2, active compounds read low 0.978 | locus YDR334W, strain swr1, active compounds read low 0.982 | locus YDR335W, strain msn5, active compounds read low 0.991 | locus YDR392W, strain spt3, active compounds read low 0.887 | locus YEL003W, strain gim4, active compounds read low 0.966 | locus YEL037C, strain rad23, active compounds read low 0.983 | locus YEL061C, strain CIN8 (second series), active compounds read low 0.983 | locus YER015W, strain faa2, active compounds read low 0.978 | locus YER016W, strain bim1, active compounds read low 0.995 | locus YER111C, strain swi4, active compounds read low 0.988 | locus YER155C, strain BEM2 (second series), active compounds read low 0.966 | locus YFR010W, strain ubp6, active compounds read low 0.975 | locus YGL167C, strain pmr1, active compounds read low 0.964 | locus YGL173C, strain kem1, active compounds read low 0.985 | locus YGL227W, strain vid30, active compounds read low 0.967 | locus YGL240W, strain doc1, active compounds read low 0.981 | locus YGL253W, strain hxk2, active compounds read low 0.996 | locus YHR013C, strain ard1, active compounds read low 0.944 | locus YHR027C, strain rpn1, active compounds read low 0.985 | locus YHR030C, strain SLT2, active compounds read low 1.03 | locus YHR079C, strain IRE1, active compounds read low 0.985 | locus YHR142W, strain chs7, active compounds read low 1.01 | locus YJL092W, strain hpr5, active compounds read low 0.989 | locus YJL095W, strain BCK1 (second series), active compounds read low 0.993 | locus YJL095W, strain BCK1, active compounds read low 0.96 | locus YJL115W, strain asf1, active compounds read low 0.984 | locus YJL129C, strain trk1, active compounds read low 1.01 | locus YJL154C, strain vps35, active compounds read low 0.987 | locus YJL164C, strain tpk1, active compounds read low 1 | locus YJL166W, strain qcr8, active compounds read low 0.993 | locus YJL187C, strain SWE1, active compounds read low 0.98 | locus YJR066W, strain TOR1, active compounds read low 0.928 | locus YKL160W, strain elf1, active compounds read low 1.01 | locus YKR026C, strain gcn3, active compounds read low 0.972 | locus YKR091W, strain srl3, active compounds read low 0.955 | locus YLL001W, strain dnm1, active compounds read low 0.992 | locus YLL026W, active compounds read low 0.995 | locus YLL041C, strain sdh2, active compounds read low 0.994 | locus YLR027C, strain aat2, active compounds read low 0.988 | locus YLR113W, strain HOG1, active compounds read low 0.978 | locus YLR221C, strain rsa3, active compounds read low 0.989 | locus YLR258W, strain gsy2, active compounds read low 0.979 | locus YLR262C, strain YPT6 (second series), active compounds read low 1 | locus YLR320W, strain mms22, active compounds read low 0.998 | locus YLR342W, strain FKS1, active compounds read low 0.958 | locus YLR357W, strain rsc2, active compounds read low 0.989 | locus YLR370C, strain arc18, active compounds read low 0.977 | locus YLR384C, strain iki3, active compounds read low 0.969 | locus YML120C, strain ndi1, active compounds read low 0.988 | locus YMR058W, strain fet3, active compounds read low 0.977 | locus YMR125W, strain sto1, active compounds read low 0.974 | locus YMR129W, active compounds read low 0.984 | locus YMR205C, strain PFK2, active compounds read low 0.96 | locus YMR231W, strain pep5, active compounds read low 0.977 | locus YNL071W, strain lat1, active compounds read low 0.979 | locus YNL183C, strain NPR1, active compounds read low 0.898 | locus YNL209W, strain ssb2, active compounds read low 0.986 | locus YNL248C, strain rpa49, active compounds read low 1.01 | locus YNL322C, strain KRE1 (second series), active compounds read low 0.975 | locus YNR049C, strain mso1, active compounds read low 0.98 | locus YOR001W, strain rrp6, active compounds read low 1.01 | locus YOR070C, strain gyp1, active compounds read low 0.995 | locus YOR080W, strain dia2, active compounds read low 0.976 | locus YOR083W, strain WHI5, active compounds read low 1.01 | locus YOR106W, strain vam3, active compounds read low 0.994 | locus YOR231W, strain MKK1, active compounds read low 0.975 | locus YOR265W, strain rbl2, active compounds read low 0.993 | locus YOR270C, strain vph1, active compounds read low 0.984 | locus YOR290C, strain snf2, active compounds read low 0.903 | locus YPL051W, strain arl3, active compounds read low 1.01 | locus YPL078C, strain atp4, active compounds read low 0.992 | locus YPL106C, strain sse1, active compounds read low 0.976 | locus YPL240C, strain hsp82, active compounds read low 0.965 | locus YPL256C, strain CLN2, active compounds read low 0.981
